Test results published in paper PMC5540273 (PLoS ONE, 2017).

Assays:
Conditions in all cases: concentration: 1 μM, replicates: in singlicate; n = 1
[1] = test system: LYN
[2] = test system: T1, LZK
T1 construct: gene MAP3K13

[3] = test system: MAK
[4] = test system: MAP3K15
[5] = test system: MAP3K1
[6] = test system: MAP3K2
[7] = test system: MAP3K3
[8] = test system: MAP3K4
[9] = test system: MAP4K2
[10] = test system: MAP4K3
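Also: KINOMEscan kinase panel screen.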

SMILES	%Inh [1] [%]	%Inh [2] [%]	%Inh [3] [%]	%Inh [4] [%]	%Inh [5] [%]	%Inh [6] [%]	%Inh [7] [%]	%Inh [8] [%]	%Inh [9] [%]	%Inh [10] [%]
COC(=O)c1c(-c2ccccc2)c2cc(OC)ccc2c(=O)n1Cc1ccccc1	32	0	33	0	24	0	11	12	0	0
Cl.c1ccc(-c2n[nH]cc2-c2ccnc(-c3ccc(CN4CCOCC4)cc3)c2)nc1 [GW776245]	6	0	0	0	0	18	17	9	0	0
NC(=O)c1nnc2ccccc2c1N	5	0	23	30	28	31	34	15	20	4
COc1ccc(Nc2nccc(NCCNC(=O)Nc3ccccc3F)n2)cc1 [GSK1379901]	0	7	19	0	1	5	0	52	0	0
COc1ccc2nc(-c3cccc(C)n3)nc(Nc3ccncc3)c2c1 [GSK204919]	0	0	25	0	22	0	0	9	0	12
Cc1cccc(-c2nc(Nc3ccncc3)c3ccccc3n2)n1 [GW855857]	0	0	0	0	0	0	0	16	0	0
CCn1c(-c2cccnc2O)nc2cnccc21 [SB-736715]	0	11	13	0	0	0	0	0	0	0
O=C(Nc1n[nH]c2cc(-c3cccc(F)c3F)ccc12)C1CC1 [SB-733894]	0	100	21	0	4	6	30	0	0	12
Cc1c(Cn2ccn3c(=O)cc(N4CCOCC4)nc23)cccc1C(F)(F)F [GSK2289044]	22	0	20	0	15	7	0	20	1	0
Cn1cncc1-c1ccc2ncnc(Nc3ccc(OCc4ccccc4)cc3)c2c1 [GW320571]	2	0	15	0	18	10	0	19	0	16
Cl.Oc1ccc(-c2nc(-c3ccccc3)[nH]c2-c2ccncc2)cc1 [SB-428218]	33	47	18	0	0	0	0	7	0	0
O=C1NC(=O)C(N2CCc3ccccc32)=C1c1ccccc1Cl [SB-373598]	17	0	9	9	23	4	4	29	21	1
Cl.NC(=O)c1cccc(Nc2nccc(Nc3ccc(Oc4cccc(Cl)c4)c(Cl)c3)n2)c1 [GW659008]	29	19	9	0	3	0	0	33	0	0
Cc1csc(-c2nc(Nc3ccncc3)c3ccccc3n2)n1 [GW869640]	0	20	2	35	35	38	1	2	34	0
Cc1cc(N2Cc3ccccc3C2)nc(Nc2ccc(S(=O)(=O)N3CCOCC3)cc2)n1.Cl [GSK1669917]	0	0	14	0	0	0	0	2	0	0
Cc1cc(-c2ccc3c(c2)CC[C@@H](N[C@@H](C)c2ccccc2)C3)cnc1N.Cl [GW412617]	0	7	15	0	17	20	0	0	97.4	36
Cl.O=C(Nc1cccc(-c2nn3ncccc3c2-c2ccnc(Nc3cccnc3)n2)c1)c1c(F)cccc1F [GSK312879]	18	0	25	24	24	16	0	4	0	3
